Consider 40 compounds from PubChem BioAssay (NCI).

This is part of a sample that, as a whole, favours compounds with a hit. Of some 83,000 tested, about 20% had one in any assay.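 Method: cells in 96-well plates; compound added at one concentration; 48 h incubation; percent growth measured; values under 10 scored active.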 A number with no mark means an inactive call. The source made the active and inactive calls.

The test deals with KM12 colon. Nature of the test: NCI-60 one-dose screen, 48 h (100 = growth as untreated, 0 = no growth, -100 = all killed). The note with it: 10 µM unless noted. Here is the method: Growth inhibition of the KM12 human tumor cell line is measured as a screen for anti-cancer activity. Cells are grown in 96 well plates and exposed to the test compound for 48 hours. Compounds are tested at a single concentration, which is 10^-5 M for most compounds. The reported endpoint is percent growth (GI% or GIPRCNT), where numbers from 0 - 100% represent growth inhibition, and numbers from -100% - 0 represent cell death. For example, a value of 40 represents 60% growth inhibition. A value of 0 means no net growth occurred over the course of the experiment. A value of -40 indicates 40% of cells at the beginning of the experiment died by the end of the experiment. A value of -100 means all cells are dead at the end of the experiment.
NCI-60 Human Tumor Cell Lines Screen was performed using the standard one-dose NCI protocol, which is described in more detail at https://dtp.cancer.gov/discovery_development/nci-60/default.htm.
Compounds with GIPRCNT values below 10 were considered active. Activity score was based on GIPRCNT using the following formula: […]
Score is 0 for GIPRCNT values of 100 or above, 50 for GIPRCNT values of 0, and 100 for GIPRCNT values of -100.
Turning to `CN(C)C(=O)OCc1nc2c(N3CCOCC3)nc(-c3ccccc3)nc2n1C`, the growth is -65.6% (active). The value for `COc1cc(CNC(=O)CCCCC[P+](c2ccccc2)(c2ccccc2)c2ccccc2)c(OC)c2c1OCO2` was 45.6%; that for `CCCCCCCCCCCCC1CCC/C=C\CCC(=O)O1` (stereo not given) was 110%. The value for `O=c1[nH]nc(-c2ccc(Br)cc2)cc1Cc1ccc(O)cc1` was 108%. Turning to `COc1ccc(NC(=O)c2sc3nc(C)c(C(=O)c4ccc(OC)cc4)cc3c2N)cc1`, the growth is 46.9%. For the compound `CCN1C(=O)/C(=c2\sc3n(c2=O)NC2C(N=3)N(CC)C(=O)N2CC)c2ccccc21` (stereo not given), the growth was 20.1%.

In the case of `Clc1cc(Cl)cc(N2N=C(c3cccc(Nc4ccncc4)c3)CC2c2ccc3c(c2)OCO3)c1` (stereo not given), the growth was -51.6% (active). As for `Clc1ccc(N2N=C(c3cccc(Nc4ccncc4)c3)CC2c2ccc3c(c2)OCO3)cc1` (stereo not given), the growth is 2.3% (active). The value for `Cc1ccc(C2CC(c3cccc(Nc4ccncc4)c3)=NN2c2ccccc2)cc1` (stereo not given) was -88.3% (active); that for `COc1cc(NCC(O)CN(CC(C)C)CC(C)C)c2nc(C)ccc2c1` (stereo not given) was 75.5%; that for `Cc1cc2cc3cc(C)c(N)cc3[n+](C)c2cc1N` was 5.06% (active). Take `O=C(Nc1ccccc1)Oc1ccccc1-c1ccccc1`: the growth was 107%. Take `COc1cc(C2CC(c3cccc(Nc4ccncc4)c3)=NN2c2cc(Cl)cc(Cl)c2)cc(OC)c1OC` (stereo not given): the growth was -75.7% (active). Regarding `Clc1ccc2c(c1)c(-c1ccccc1)nc1nncn12`, the growth was 103%. For `Cc1ccc(-c2c(Br)c(OC(=O)CO[C@@H]3C[C@H](C)CC[C@H]3C(C)C)c(-c3ccc(C)cc3C)c(Br)c2OC(=O)CO[C@H]2C[C@@H](C)CC[C@@H]2C(C)C)c(C)c1`, the growth was 107%. Turning to `O=C(CN1CCOCC1)Nc1ccc2ncnc(Nc3ccc(Oc4cccc(F)c4)c(Cl)c3)c2c1`, the growth is 90.1%.

Consider `O=c1[nH]c2c(s1)CCCC2CN1CCCCC1` (stereo not given), for which the growth was 108%. The result for `Cc1ccc2nc3c(cc2c1)CSc1nnc(-c2ccc[nH]c2=S)n1N3` reads 99.7%. On to `CC(=O)Nc1ccc(C(=O)Nc2cc(-c3ccccc3)ccc2N)cc1`, for which the growth is 73.2%. Take `COc1ccc(/C(C)=N/NC(=O)CSc2nc3ccccc3c(=O)n2Cc2ccc(S(N)(=O)=O)cc2)c(OC)c1`: the growth is 102%. In the case of `C=C1C(=O)O[C@H]2[C@H]1CC/C(CNC(=O)/C=C/c1ccc(Br)cc1)=C\CC[C@@]1(C)O[C@@H]21`, the growth is 36.4%. On to `CC(C)(C#N)N1CCN(c2ccccc2Cl)CC1`, for which the growth is 106%. As for `O=S(=O)(NCCCNc1nccc(-c2c(-c3cccc(O)c3)nc3occn23)n1)c1ccc(F)cc1`, the growth was 81.9%. For `N/C(=N\N=C\c1cc2ccccc2s1)N/N=C/c1cc2ccccc2s1`, the growth was 103%. `COc1ccc(C2=NN(C(C)=O)C(c3cn(Cc4ccc(Cl)cc4)c4ccccc34)C2)cc1` (stereo not given): the growth is 86.4%. The result for `COc1ccc2c(c1)c(CC(=O)NCCOCCOCC(=O)Nc1ccc(OC)c(C(N)=O)c1O)c(C)n2C(=O)c1ccc(Cl)cc1` reads 99.4%; that for `COc1ccc(C(O)c2cc3c(N)c(C(=O)Nc4ccc(Cl)cc4)sc3nc2C)cc1` (stereo not given), 9.89% (active); that for `CN1CCN(c2cnc(C(=O)Nc3cc(F)cc4cccnc34)cn2)CC1`, 95%. For the compound `C[C@]12C[C@H]1CC[C@]1(C)[C@@H]2CC[C@@]23C[C@H](CC[C@H]21)[C@@](O)(CO)C3`, the growth was 96.5%. Take `CCCCCCCCCCCCCCCC(=O)OC[C@@]1(O)C[C@@]23CC[C@@H]4C(C)(C)[C@H](O)CC[C@@]4(C)[C@@H]2CC[C@H]1C3`: the growth is 108%.

`NC(=O)c1cccc(-c2cc(C(N)=O)ccc2Cl)c1`: the growth was 30.8%. As for `COc1cc(-c2cc(=O)oc3cc(O)ccc23)cc(OC)c1OC`, the growth was 85.7%. On to `COc1cc2nc(-c3ccc(C(F)(F)F)cc3)cc(OCCN3CCCC3)c2cc1OC`, for which the growth was 93.7%. Turning to `Cc1c2c(cc[n+]1Cc1ccccc1)c1ccc(OCC3CCCCC3)cc1n2CC1CCCCC1`, the growth is -99.9% (active). Turning to `CN1CCN(CCCOc2ccc3ncnc(Nc4ccc(Oc5cccc(C(F)(F)F)c5)c(Cl)c4)c3c2)CC1`, the growth was -3.45% (active). Turning to `COc1ccc(CC(C)=C(c2ccc(OCCN(C)C)cc2)c2ccc(OCCN(C)C)cc2)cc1`, the growth was 75.5%. Take `O=C(CSc1nc2sc3c(c2c(=O)n1Cc1ccccc1)CCCC3)N1CCN(c2ccccc2)CC1`: the growth was 101%.

As for `COc1ccc(C(=O)/C=C/c2c(OC)cc(OC)cc2OC)c(OC)c1`, the growth is 15.6%. Regarding `CC1(C)CC[C@]2(C(=O)NCC#CCN3CCOCC3)CC[C@]3(C)C(=CC[C@@H]4[C@@]5(C)Cc6c([nH]c7ccccc67)C(C)(C)[C@@H]5CC[C@]43C)[C@@H]2C1`, the growth was 91.3%. For the compound `C=C(C)[C@@H]1CC[C@]2(C(=O)NCCCN(CCC#N)CCC#N)CC[C@]3(C)[C@H](CC[C@@H]4[C@@]5(C)CCC(=O)C(C)(C)[C@@H]5CC[C@]43C)[C@@H]12`, the growth is 104%.
